Measured values from PubChem BioAssay (NCI).
About 83,000 compounds went through this panel and 20% of them were active in at least one assay; those are over-represented in the sample as a whole.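 The endpoint reported here, percent growth, reads 100 for growth as untreated, 0 for no net growth and -100 for all cells dead.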 Values without a mark were called inactive. Activity calls are given as the source filed them. How the source made its calls: active means growth percent below 10; inactive means the rest.

Tested on: BT-549 breast
Test: NCI-60 one-dose screen, 48 h (100 = growth as untreated, 0 = no growth, -100 = all killed)
Conditions: 10 µM unless noted

Row | Structure (SMILES) | growth
1 | CC(=O)NC(C)(C)C(=O)N1CCC[C@H]1C(=O)NC(C)(C)C(=O)N[C@@H](C)C(=O)NC(C)(C)C(=O)NC(C)(C)C(=O)N[C@@H](CCC(N)=O)C(=O)NC(C)(C)C(=O)N[C@H](C(=O)NC(C)(C)C(=O)NCC(=O)N[C@@H](CC(C)C)C(=O)NC(C)(C)C(=O)N1CCC[C@H]1C(=O)N[C@H](C(=O)NC(C)(C)C(=O)NC(C)(C)C(=O)N[C@@H](CCC(N)=O)C(=O)N[C@@H](CCC(N)=O)C(=O)N[C@H](CO)Cc1ccccc1)C(C)C)C(C)C | -56.1% [4.25 µM] (active)
2 | NC(=S)N/N=C(/C=C/c1cn(-c2ccccc2)nc1-c1ccc(Cl)cc1)c1cc2ccccc2oc1=O | 87.1%
3 | Cc1ccc(/C=C/c2nn3c(-c4ccco4)nnc3s2)cc1 | 99.2%
4 | COCCOc1ccc(-c2csc(NC(C)=O)n2)cc1NS(=O)(=O)c1cccc2c(N(C)C)cccc12 | 105%
5 | COc1cc2cc(Oc3ccc(NC(=O)c4cccc(C(F)(F)F)c4)cc3)c(C)nc2cc1OCCN(C)C | 101%
6 | C=C(C)[C@@H]1CC[C@]2(COS(C)(=O)=O)CC[C@]3(C)[C@H](CC[C@@H]4[C@@]5(C)CCCNC(C)(C)[C@@H]5CC[C@]43C)[C@@H]12 | 93.9%
7 | NC(=O)C(=Cc1ccc(Cl)cc1)C(N)=O | 58.1%
8 | CCc1ccc(NC(=O)N[C@@H](Cc2cccc(F)c2)C(=O)N[C@@H]2C(=O)N3CCC[C@H]3C(=O)N3CCCC[C@H]3C(=O)N[C@@H](C)C(=O)N3C[C@H](C)C[C@H]3C(=O)O[C@H]2C)c(F)c1 | 17.9%
